# Tau fluor cs – counter-screen for tau fibril formation inhibitors. AID 1463. actives 0.93% (n = 280,000). tau K18 P301L Alexa594 fluorescence, heparin fibrillization. Potency, µM (doses to about 57.7 µM), inactives show at the top dose activity change, negative = decrease; also: potency is read from the fitted curve at half-maximal effect; % is scaled to controls: 0 for no effect and ±100 for the full control effect; nearly all actives have a fitted effect of over 55% in size
#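 Human tau K18 P301L (15 uM unlabeled, 0.24 uM Alexa 594-labeled) in 100 mM sodium acetate pH 7 with 20 uM heparin, 6 hr at 37 C. ThT 30 uM added, 1 hr ambient; Alexa 594 FP and total fluorescence read at 555/632 nm.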
# JMJD2E inh – inhibitors of human JMJD2E histone demethylase | B2RXH2 | JMJD2E catalytic domain, FDH-coupled NADH fluorescence (FDH is formaldehyde dehydrogenase) | Potency, µM (doses to about 57.1 µM), inactives show top-dose activity change, negative = inhibition, hits mostly inhibitors | actives 1.6% (n = 230,000) | AID 2147; active = well fitted inhibition curve with a large enough effect, not every such curve was filed as active; inconclusive = small, poorly fitted or top-dose-only effect, or another doubt; inactive = no such curve, though single readings can be large or run the other way;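 also: potency is read from the fitted curve at half-maximal effect; 0% = wells with enzyme and -100% = buffer wells without enzyme; nearly all actives have a fitted effect of over 50% in size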
# Target sequence (B2RXH2 1-337 limits assumed): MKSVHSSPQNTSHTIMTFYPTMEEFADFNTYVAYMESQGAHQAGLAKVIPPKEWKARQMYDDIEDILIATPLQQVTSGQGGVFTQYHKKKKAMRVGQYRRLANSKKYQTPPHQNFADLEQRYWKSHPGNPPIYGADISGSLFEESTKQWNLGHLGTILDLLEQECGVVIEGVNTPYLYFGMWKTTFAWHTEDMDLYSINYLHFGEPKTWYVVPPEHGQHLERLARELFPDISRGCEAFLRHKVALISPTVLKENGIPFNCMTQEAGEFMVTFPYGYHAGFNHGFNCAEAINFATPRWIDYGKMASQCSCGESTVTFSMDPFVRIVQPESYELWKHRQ
# CBFb-RUNX1 inh – CBF-beta/RUNX1 interaction disruption; AlphaScreen CBFb-His/RUNX1-biotin binding, biochemical; Potency, µM (highest dose often 59.8 µM), without a hit: top-dose activity, negative = inhibition, hits mostly inhibitors; 230,000 tested, under 10 active; AID 1477; also: % of control where 0% means no effect
#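 CBFb-His/RUNX1-biotin, 30 nM each, preincubated 20 min RT; compound 15 min RT; Ni + streptavidin beads 50 ng each, 90 min RT; AlphaScreen read.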
# Lamin A splicing – LMNA splicing modulation; HeLa LMNA splicing GFP/RFP minigene ratio, 48 h; Potency, µM (series often up to 46.1 µM), for inactives: at the highest dose ratio change, negative = inhibition, actives largely listed as inhibitors; actives 0.01% (n = 200,000); AID 1487; active = well fitted inhibition curve with a large enough effect in the signal ratio, with a control signal flat, not every such curve was filed as active; inconclusive = small, poorly fitted or top-dose-only effect, or effect the other way, or a change in a side signal; the % refers to the signal ratio; also: potency is read from the fitted curve at half-maximal effect; % is scaled to controls: 0 for no effect and ±100 for the full control effect
#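 S3 HeLa stable clones carrying a lamin A-EGFP splicing minigene plus DsRed2 were seeded at 600 cells/well in Opti-MEM with 2% FBS, pin-dosed and incubated 48 h at 37°C. Acumen cytometry (488 nm) gave the GFP/RFP total-intensity ratio.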
# Tau ThT inhib – inhibitors of human tau fibril formation, thioflavin T binding. P10636. recombinant tau K18 P301L (four-repeat tau fragment), heparin-induced fibrillization, ThT fluorescence. Potency, µM (highest dose often 57.4 µM), for the others: at the highest dose activity, negative = inhibition, usual class: inhibitors. actives 2.1% (n = 270,000); also: potency is read from the fitted curve at half-maximal effect; % is scaled to controls: 0 for no effect and ±100 for the full control effect; nearly all actives have a fitted effect of over 55% in size
# Target sequence (P10636 561-689 P618L limits assumed): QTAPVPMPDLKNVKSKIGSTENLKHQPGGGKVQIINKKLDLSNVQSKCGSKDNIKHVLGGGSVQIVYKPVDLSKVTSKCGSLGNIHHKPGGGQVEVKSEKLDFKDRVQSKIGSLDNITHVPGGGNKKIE
#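 Recombinant human tau K18 fragment […] carrying P301L, 15 uM unlabeled plus 0.24 uM Alexa 594-labeled, was fibrillized with 20 uM heparin in 100 mM sodium acetate pH 7 for 6 hr at 37 C; 30 uM ThT fluorescence read after 1 hr.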
# Tau FP inhib – inhibitors of human tau fibril formation; P10636; K18 P301L tau heparin fibrillization, Alexa594 FP, 6 h; Potency, µM (top dose mostly 57.7 µM), inactives show at the highest dose activity, negative = inhibition, usual class: inhibitors; actives 0.39% (n = 280,000); also: potency is read from the fitted curve at half-maximal effect; % is scaled to controls: 0 for no effect and ±100 for the full control effect; nearly all actives have a fitted effect of over 55% in size
#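 FP of Alexa 594-tau after heparin (20 uM) induction. Substrate: human K18 P301L, 15 uM unlabeled, 0.24 uM labeled. Buffer 100 mM sodium acetate pH 7. 6 hr, 37 C.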
# * hit, by the source's call; ? = inconclusive; nt = no result shown; [ ] = dose if it differs, or a comment. An excerpt weighted towards active compounds, which were near 3.2% of everything screened. Unless noted, calls follow the shape of the dose curve; as a rule, active = well fitted curve in the direction sought with a large enough effect; inconclusive = small, poorly fitted or top-dose-only effect, or another doubt; inactive = no such curve, though single readings can be large; an effect the other way counts as inactive or inconclusive.
SMILES,Tau fluor cs,JMJD2E inh,CBFb-RUNX1 inh,Lamin A splicing,Tau ThT inhib,Tau FP inhib
COc1cc(CCC(=O)NCc2ccc3c(c2)CCN3C(=O)c2cccc(C)c2)cc(OC)c1OC,4.3%,nt,nt,-13.8%[46 µM],-1.5%,5.0%
COc1ccc(NC(=O)c2c(C)oc3ccc(O)c(CN4CCCC(C)C4)c23)cc1 (centres undefined),-13.6%,nt,nt,nt,-9.6%,-2.2%
Cc1ccc(NC(=O)c2ccc(NCCN)c([N+](=O)[O-])c2)cc1Cl,?,6.9%,-3.8%,-9.0%,12.6µM*,5.2%
Cc1ccc(NC(=O)c2c(NC(=O)c3ccccc3)sc3c2CCC3)cc1,-11.8%,nt,nt,nt,-5.1%,-11.1%
Nc1sc2c(c1C(=O)c1ccc(Cl)cc1)CCCC2,nt,nt,-6.9%,nt,nt,nt
CCN(C(=O)c1cn(C)c(=O)c2ccccc12)c1cccc(C)c1,-6.1%,nt,nt,nt,?,4.4%
COC(=O)C1CCN(C2=C(NS(=O)(=O)c3ccc(Cl)cc3)C(=O)c3ccccc3C2=O)CC1,?,-7.9%,nt,nt,14.1µM*,-14.0%
O=C1N=C(N2CCOCC2)S/C1=C1\C(=O)N(Cc2ccccc2)c2ccccc21,-3.6%,12.8%,-2.9%,8.2%,?,3.9%
Cc1nc(-c2ccccc2)sc1C(=O)NN,-8.9%,-22.3%,-7.7%,?,-10.8%,?
CCOc1cc(/C=N/NC(=O)Nc2ccccc2)ccc1O,-28.2%,0.7%,-27.2%,-7.8%[46 µM],?,14.4%
CC1(C)OC(=O)N(c2ccccc2)C12C=Cc1cc(Br)ccc1O2 (centres undefined),-3.9%,11.1%,1.5%,-22.7%,-7.2%,-0.4%
COc1ccc(-c2cc(C(=O)Nc3c(C(=O)c4ccc(C)cc4)oc4ccccc34)no2)cc1,-9.1%,nt,nt,12.5%[46 µM],2.8%,?
NC(=O)c1ccsc1N,-24.9%,-7.9%,4.2%,nt,20µM*,31.6µM*
COc1cc(/C=C2\COC/C(=C\c3cc(OC)c(OC)c(OC)c3)C2=O)cc(OC)c1OC,0.5%,-5.9%,-2.0%,nt,8.91µM*,?
COc1ccc(/C=C/C(=O)c2ccccn2)cc1,-21.6%,?,?,-1.1%[46 µM],20µM*,-14.6%
N=C1/C(=C/c2cccs2)C(=O)N=C2SN=C(SCc3ccccc3)N12,?,2.9%,-3.4%,4.3%,17.8µM*,2.8%
COc1cc2c(cc1OC)C(c1ccccc1)=NCC2,-0.5%,-0.3%,-15.0%,-13.6%,-0.4%,2.6%
Cc1ccccc1OCC(=O)Nc1nnc(S(=O)(=O)N2CCCCCC2)s1,-24.9%,nt,nt,3.3%[46 µM],3.16µM*,-2.4%
COc1cccc(Nc2sc(C(=O)c3ccc(Cl)cc3)c(N)c2C(=O)NCc2ccc(C)cc2)c1,?,nt,nt,?,?,7.4%
CCn1ccnc1CN1CCc2c([nH]c3ccccc23)C1C1CCCCC1 (centres undefined),-20.6%,28.2µM*,-6.9%,-22.0%[46 µM],?,-5.7%
Cc1ccc[n+](-c2nc([O-])sc2/C=N/Nc2ccc([N+](=O)[O-])cc2)c1,-24.4%,-5.4%,-1.7%,nt,14.1µM*,-4.2%
O=c1c(O)c(-c2ccc(O)c(O)c2)oc2c(OC3OC(CO)C(O)C(O)C3O)c(O)cc(O)c12 (centres undefined),-28.2%,1.8%,1.4%,nt,14.1µM*,?
COC(=O)c1cc(Cl)ccc1NC(=O)CSc1ncc(S(=O)(=O)c2ccc(Br)cc2)c(=O)[nH]1,-17.2%,nt,nt,nt,31.6µM*,?
O=C1NCC(O)=C1C=NCCCO,0.1%,6.3%,9.8%,-9.2%,4.5%,-2.1%
C=CCN1c2ccccc2[C@]23C[C@@H](C(=O)OC)N(S(=O)(=O)c4c(C)noc4C)C2=NC(C(=O)OC)=C(C(=O)OC)[C@H]13,-7.9%[11.6 µM],7.9%[11.4 µM],-4.5%[13.1 µM],2.3%[9.22 µM],-5.8%[11.5 µM],2.3%[11.6 µM]
CN1/C(=C/C(=S)NC(=O)C2(C)CC2(Cl)Cl)C(C)(C)c2ccccc21 (centres undefined),-18.0%,-3.0%,?,?,12.6µM*,-10.4%
